Source: PubChem BioAssay (EPA / NIEHS)
Records with an inconclusive call do not appear. Activity calls are given as the source filed them. Rule for the calls, unless noted: active = hit-call score of the fitted dose curve at least 0.9, where 1 is the maximum; inconclusive = response in the unintended direction; inactive = score below 0.9.

Assays:
[1] = ATG_M_06_TRANS: Attagene TRANS-FACTORIAL HepG2 Assay for M06 Transcription Factor (Internal Marker) (AID 2282983); settings: HepG2 Attagene TRANS M06 internal marker reporter;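 note: reporter transcript level by RT-PCR then capillary electrophoresis fluorescence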
Outline: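 Measured by capillary electrophoresis of fluorescently labelled RT-PCR products, this endpoint reflects reporter mRNA in HepG2 cells harbouring exogenous NR-GAL4 reporter constructs after 24 h exposure, with DMSO as baseline.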

[2] = biological target: Nuclear receptor subfamily 4 group A member 2 (Homo sapiens) (UniProt P43354); assay: ATG_NURR1_TRANS: Attagene TRANS-FACTORIAL HepG2 Assay for human Nuclear Receptor Related Protein 1 (NURR1) (AID 2282985); settings: HepG2 Attagene TRANS reporter, mRNA readout
Sequence of Nuclear receptor subfamily 4 group A member 2 (Homo sapiens) (P43354 whole entry, looked up): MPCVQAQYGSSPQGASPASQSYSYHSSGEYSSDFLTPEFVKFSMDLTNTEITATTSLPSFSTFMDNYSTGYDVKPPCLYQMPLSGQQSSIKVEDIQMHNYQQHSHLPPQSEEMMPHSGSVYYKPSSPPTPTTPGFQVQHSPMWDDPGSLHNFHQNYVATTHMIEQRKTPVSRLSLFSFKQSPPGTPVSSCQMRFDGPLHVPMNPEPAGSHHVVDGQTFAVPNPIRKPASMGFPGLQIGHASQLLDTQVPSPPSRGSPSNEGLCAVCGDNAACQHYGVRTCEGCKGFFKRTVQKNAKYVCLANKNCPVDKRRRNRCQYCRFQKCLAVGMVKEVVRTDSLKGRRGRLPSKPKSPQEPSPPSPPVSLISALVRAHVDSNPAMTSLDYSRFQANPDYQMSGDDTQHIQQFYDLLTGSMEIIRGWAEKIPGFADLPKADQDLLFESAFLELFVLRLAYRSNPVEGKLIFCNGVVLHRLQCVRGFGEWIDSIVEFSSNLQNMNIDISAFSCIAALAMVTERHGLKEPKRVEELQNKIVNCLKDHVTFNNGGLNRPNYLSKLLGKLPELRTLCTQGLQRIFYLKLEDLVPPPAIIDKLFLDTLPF
Outline: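 Cells: HepG2, transiently transfected. Exposure: 24 h. Detection: fluorescence of labelled RT-PCR products separated by capillary electrophoresis; upward fit versus DMSO.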

[3] = biological target: Transcriptional activator Myb (Homo sapiens) (UniProt P10242); assay: ATG_Myb_CIS: Attagene CIS-FACTORIAL HepG2 Assay for human Myeloblastosis (Myb) Proto-Oncogene Transcription Factor (AID 2282986; active = hit-call score of the fitted dose curve at least 0.9, where 1 is the maximum; inactive = score below 0.9); settings: HepG2 Attagene CIS-FACTORIAL Myb reporter transcription; actives raise or lower the signal
Sequence of Transcriptional activator Myb (Homo sapiens) (P10242 whole entry, looked up): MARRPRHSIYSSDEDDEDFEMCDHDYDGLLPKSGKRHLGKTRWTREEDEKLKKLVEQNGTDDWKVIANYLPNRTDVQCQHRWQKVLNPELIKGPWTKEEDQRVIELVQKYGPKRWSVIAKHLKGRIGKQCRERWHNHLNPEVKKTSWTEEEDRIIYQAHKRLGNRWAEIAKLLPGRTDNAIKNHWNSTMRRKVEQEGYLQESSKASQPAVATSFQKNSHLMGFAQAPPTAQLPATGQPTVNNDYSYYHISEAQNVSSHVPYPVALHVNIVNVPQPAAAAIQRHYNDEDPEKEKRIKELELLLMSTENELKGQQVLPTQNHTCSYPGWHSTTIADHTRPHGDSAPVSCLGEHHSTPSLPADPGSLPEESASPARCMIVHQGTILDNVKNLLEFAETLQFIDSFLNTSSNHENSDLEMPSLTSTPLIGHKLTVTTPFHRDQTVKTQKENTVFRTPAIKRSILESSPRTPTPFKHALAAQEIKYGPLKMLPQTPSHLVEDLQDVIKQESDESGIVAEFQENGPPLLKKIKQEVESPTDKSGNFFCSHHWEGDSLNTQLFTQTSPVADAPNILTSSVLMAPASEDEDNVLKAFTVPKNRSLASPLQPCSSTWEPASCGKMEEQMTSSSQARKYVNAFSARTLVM
Outline: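 Fluorescence signals from capillary electrophoresis of RT-PCR-amplified reporter cDNA give the read-out. Cells: HepG2 transfected with multiple cis-regulated reporter units. Exposure lasts 24 hours; DMSO defines baseline for gain or loss of signal.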

[4] = biological target: Nuclear respiratory factor 1 (Homo sapiens) (UniProt Q16656); assay: ATG_NRF1_CIS: Attagene CIS-FACTORIAL HepG2 Assay for human Nuclear Respiratory Factor 1 (NRF1) Orphan Gene (AID 2282987; active = hit-call score of the fitted dose curve at least 0.9, where 1 is the maximum; inactive = score below 0.9); settings: HepG2 NRF1 cis-element reporter, Attagene multiplex; actives raise or lower the signal
Sequence of Nuclear respiratory factor 1 (Homo sapiens) (Q16656 whole entry, looked up): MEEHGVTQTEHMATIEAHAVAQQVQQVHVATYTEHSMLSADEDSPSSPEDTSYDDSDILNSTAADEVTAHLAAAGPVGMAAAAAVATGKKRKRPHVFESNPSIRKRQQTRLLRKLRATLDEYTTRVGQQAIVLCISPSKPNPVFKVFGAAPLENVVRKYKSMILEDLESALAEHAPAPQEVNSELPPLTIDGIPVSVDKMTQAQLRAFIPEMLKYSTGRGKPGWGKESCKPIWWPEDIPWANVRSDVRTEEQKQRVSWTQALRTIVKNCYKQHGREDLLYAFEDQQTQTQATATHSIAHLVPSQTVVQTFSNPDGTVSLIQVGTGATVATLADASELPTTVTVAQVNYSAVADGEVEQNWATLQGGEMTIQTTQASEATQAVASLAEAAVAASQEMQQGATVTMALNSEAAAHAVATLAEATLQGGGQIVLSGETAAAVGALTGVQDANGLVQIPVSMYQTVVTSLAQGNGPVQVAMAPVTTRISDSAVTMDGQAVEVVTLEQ
Outline: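 Transcriptional reporter readout, one component of a 52-endpoint multiplexed HepG2 panel. Exposure 24 h; mRNA detected via RT-PCR and fluorescent capillary electrophoresis; fitting in both directions against DMSO.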

[5] = biological target: Oxysterols receptor LXR-beta (Homo sapiens) (UniProt P55055); assay: ATG_LXRb_TRANS: Attagene TRANS-FACTORIAL HepG2 Assay for human Liver X Receptor beta (LXRb) (AID 2282981); settings: HepG2 Attagene TRANS GAL4-LXRb reporter, mRNA
Sequence of Oxysterols receptor LXR-beta (Homo sapiens) (P55055 whole entry, looked up, the tested form may be a part): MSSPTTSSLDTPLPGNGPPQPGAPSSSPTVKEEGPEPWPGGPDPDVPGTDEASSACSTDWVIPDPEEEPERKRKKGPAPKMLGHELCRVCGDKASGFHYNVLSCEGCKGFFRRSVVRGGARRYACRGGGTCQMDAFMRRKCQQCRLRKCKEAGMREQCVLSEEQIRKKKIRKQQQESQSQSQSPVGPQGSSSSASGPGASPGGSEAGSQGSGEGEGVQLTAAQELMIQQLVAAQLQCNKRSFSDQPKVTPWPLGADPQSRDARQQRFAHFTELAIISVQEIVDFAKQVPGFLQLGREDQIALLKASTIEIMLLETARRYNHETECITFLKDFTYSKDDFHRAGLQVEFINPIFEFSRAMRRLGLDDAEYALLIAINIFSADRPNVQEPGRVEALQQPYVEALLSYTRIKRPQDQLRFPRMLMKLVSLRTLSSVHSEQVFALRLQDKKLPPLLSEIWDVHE
Outline: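 Cells: HepG2, transiently transfected with GAL4-UAS reporter units plus LXRb-Gal4 fusion. Treatment: 24 h. Detection: reporter mRNA by RT-PCR, 6-FAM labelling, HpaI digestion, capillary electrophoresis.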

[6] = ATG_M_32_TRANS: Attagene TRANS-FACTORIAL HepG2 Assay for M32 Transcription Factor (Internal Marker) (AID 2282984); settings: HepG2 Attagene TRANS M32 internal marker reporter;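 note: transcript level of a background control reporter unit measured by RT-PCR and capillary electrophoresis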
Outline: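 Using transiently transfected HepG2 cells exposed to test chemicals for 24 h, reporter transcripts are converted to labelled cDNA fragments and quantified by capillary electrophoresis. DMSO defines the activity baseline.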

[7] = biological target: Oxysterols receptor LXR-alpha (Homo sapiens) (UniProt Q13133); assay: ATG_LXRa_TRANS: Attagene TRANS-FACTORIAL HepG2 Assay for human Liver X Receptor alpha (LXRa) (AID 2282980); settings: HepG2 Attagene TRANS reporter, LXRa transactivation
Sequence of Oxysterols receptor LXR-alpha (Homo sapiens) (Q13133 whole entry, looked up): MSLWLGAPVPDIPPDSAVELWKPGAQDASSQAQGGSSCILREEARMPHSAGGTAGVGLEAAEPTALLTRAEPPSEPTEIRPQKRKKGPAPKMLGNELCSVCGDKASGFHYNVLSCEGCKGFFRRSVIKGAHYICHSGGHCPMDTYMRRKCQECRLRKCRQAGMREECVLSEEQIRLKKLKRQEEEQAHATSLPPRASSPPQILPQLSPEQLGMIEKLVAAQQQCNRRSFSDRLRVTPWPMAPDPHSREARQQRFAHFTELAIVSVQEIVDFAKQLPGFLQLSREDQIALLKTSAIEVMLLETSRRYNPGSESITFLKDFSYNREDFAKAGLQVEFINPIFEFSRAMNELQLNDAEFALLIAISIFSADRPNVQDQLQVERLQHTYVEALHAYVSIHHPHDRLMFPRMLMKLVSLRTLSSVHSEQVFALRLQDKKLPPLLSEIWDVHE
Outline: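 Transient HepG2 transfectants, 24 h dosing, RT-PCR/CE mRNA reporter quantitation; gain-of-signal vs DMSO.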

[8] = biological target: Hepatocyte nuclear factor 4-alpha (Homo sapiens) (UniProt P41235); assay: ATG_HNF4a_TRANS: Attagene TRANS-FACTORIAL HepG2 Assay for human Hepatocyte Nuclear Factor 4 alpha (HNF4a) (AID 2282982); settings: HepG2 HNF4a transactivation reporter, mRNA readout
Sequence of Hepatocyte nuclear factor 4-alpha (Homo sapiens) (P41235 whole entry, looked up): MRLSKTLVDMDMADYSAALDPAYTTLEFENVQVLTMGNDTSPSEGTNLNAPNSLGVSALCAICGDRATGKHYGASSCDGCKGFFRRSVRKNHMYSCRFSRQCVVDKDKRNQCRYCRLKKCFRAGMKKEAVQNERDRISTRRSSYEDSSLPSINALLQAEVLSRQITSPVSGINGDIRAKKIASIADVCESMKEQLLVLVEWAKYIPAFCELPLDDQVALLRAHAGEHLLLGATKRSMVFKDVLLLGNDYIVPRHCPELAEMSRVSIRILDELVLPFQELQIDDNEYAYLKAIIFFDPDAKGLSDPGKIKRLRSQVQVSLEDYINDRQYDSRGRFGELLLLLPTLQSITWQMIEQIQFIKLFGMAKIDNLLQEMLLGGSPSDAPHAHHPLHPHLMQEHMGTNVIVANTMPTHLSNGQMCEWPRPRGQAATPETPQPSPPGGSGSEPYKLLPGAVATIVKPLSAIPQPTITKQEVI
Outline: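 Transfected HepG2 reporter cells are dosed for 24 h; reporter RNA is reverse-transcribed, amplified, fluorescently labelled and HpaI-digested before CE sizing. Positive-direction fit against DMSO.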

For COC(=O)C(F)(F)C(F)(F)C(F)(F)C(F)(F)C(F)(F)F, the outcome [1] was “inactive”, the outcome [2] was “inactive” and the outcome [3] was “inactive”. For the same compound, the outcome [4] was “inactive”.
With c1cc[nH]c1 the outcome [1] was “inactive”, the outcome [3] was “inactive” and the outcome [4] was “inactive”.
For CCCCCCCCCCCCCCC, the outcome [5] was “inactive”, the outcome [2] was “inactive” and the outcome [3] was “inactive”. For the same compound, the outcome [4] was “inactive”.
In the case of Cc1cccc2c1ccc1ccccc12, the outcome [6] is reported as “inactive”, the outcome [2] is reported as “inactive” and the outcome [3] is reported as “inactive”. The outcome [4] was “inactive”.
For NC(C(F)(F)F)C(F)(F)F, the outcome [1] was “inactive”, the outcome [2] was “inactive” and the outcome [3] was “inactive”. The outcome [4] was “inactive”.
For CCCCC(CC)C(=O)O (stereo not given), the outcome [7] was “inactive”, the outcome [1] was “inactive” and the outcome [2] was “inactive”. The outcome [3] was “inactive” and the outcome [4] was “inactive”.
In the case of Cc1cncc(C)c1, the outcome [3] is reported as “inactive” and the outcome [4] is reported as “inactive”.
In the case of COc1cc([N+](=O)[O-])ccc1N, the outcome [5] is reported as “inactive”, the outcome [3] is reported as “inactive” and the outcome [4] is reported as “inactive”.
For CCCCCCCCCC=CCC1CC(=O)OC1=O (stereo not given), the outcome [1] was “inactive”, the outcome [3] was “inactive” and the outcome [4] was “inactive”.
In the case of CCCCCCCCCCCCCCCC(=O)OC, the outcome [5] is reported as “inactive”, the outcome [8] is reported as “inactive” and the outcome [6] is reported as “inactive”. For the same compound, the outcome [3] was “inactive” and the outcome [4] was “inactive”.
With CCO[Si](C)(C)OCC the outcome [5] was “inactive”, the outcome [8] was “inactive” and the outcome [2] was “inactive”. The outcome [3] was “inactive” and the outcome [4] was “inactive”.
For Oc1c(Cl)ccc(Cl)c1Cl, the outcome [5] was “inactive”, the outcome [8] was “inactive” and the outcome [1] was “inactive”. The outcome [6] was “inactive”, the outcome [3] was “inactive” and the outcome [4] was “inactive”.
With CS(=O)(=O)c1ccc([C@@H](CC2CCCC2)C(=O)Nc2cnccn2)cc1Cl the outcome [5] was “inactive”, the outcome [1] was “inactive” and the outcome [6] was “inactive”. The outcome [3] was “inactive”.
With NCCN the outcome [6] was “inactive”, the outcome [2] was “inactive” and the outcome [3] was “inactive”. For the same compound, the outcome [4] was “inactive”.
With CC=O the outcome [5] was “inactive” and the outcome [4] was “inactive”.
In the case of CCCCCCC(C)(C)C(=O)O, the outcome [1] is reported as “inactive”, the outcome [6] is reported as “inactive” and the outcome [3] is reported as “inactive”. The outcome [4] was “inactive”.
With COC(=O)C(F)(F)C(F)(F)C(F)(F)F the outcome [5] was “inactive”, the outcome [1] was “inactive” and the outcome [2] was “inactive”. The outcome [3] was “inactive” and the outcome [4] was “inactive”.
In the case of CC1CCC(CO)CC1 (stereo not given), the outcome [5] is reported as “inactive”, the outcome [1] is reported as “inactive” and the outcome [6] is reported as “inactive”. The outcome [2] was “inactive”, the outcome [3] was “inactive” and the outcome [4] was “inactive”.
In the case of COC(=O)CC(C(C)=O)C(=O)OC (stereo not given), the outcome [8] is reported as “inactive”, the outcome [1] is reported as “inactive” and the outcome [3] is reported as “inactive”. For the same compound, the outcome [4] was “inactive”.
With C=CC(=O)OCC(CO)(COCC(COC(=O)C=C)(COC(=O)C=C)COC(=O)C=C)COC(=O)C=C the outcome [8] was “inactive”, the outcome [1] was “inactive” and the outcome [6] was “inactive”. For the same compound, the AC50 [3] was 7.52 µM (active) and the AC50 [4] was 14.9 µM (active).
For CCOC=O, the outcome [8] was “inactive”, the outcome [1] was “inactive” and the outcome [3] was “inactive”. For the same compound, the outcome [4] was “inactive”.
In the case of COc1ccc(C#N)cc1, the outcome [5] is reported as “inactive”, the outcome [1] is reported as “inactive” and the outcome [6] is reported as “inactive”. The outcome [4] was “inactive”.
In the case of O=S(=O)(O)c1ccc2cc(O)ccc2c1, the outcome [1] is reported as “inactive”, the outcome [3] is reported as “inactive” and the outcome [4] is reported as “inactive”.
In the case of Clc1ccc2c(Cl)ccnc2c1, the outcome [8] is reported as “inactive”, the outcome [1] is reported as “inactive” and the outcome [6] is reported as “inactive”. For the same compound, the outcome [3] was “inactive” and the outcome [4] was “inactive”.
In the case of CCC(=O)O, the outcome [8] is reported as “inactive”, the outcome [1] is reported as “inactive” and the outcome [2] is reported as “inactive”. The outcome [3] was “inactive” and the outcome [4] was “inactive”.
In the case of O=C(F)C(F)(F)C(F)(F)C(F)(F)C(=O)F, the outcome [8] is reported as “inactive”, the outcome [1] is reported as “inactive” and the outcome [6] is reported as “inactive”. For the same compound, the outcome [2] was “inactive”, the outcome [3] was “inactive” and the outcome [4] was “inactive”.
In the case of Cc1ccc(C)c(S(=O)(=O)O)c1, the outcome [7] is reported as “inactive”, the outcome [1] is reported as “inactive” and the outcome [6] is reported as “inactive”. For the same compound, the outcome [2] was “inactive”, the outcome [3] was “inactive” and the outcome [4] was “inactive”.
In the case of CCC(C)c1ccccc1O (stereo not given), the outcome [1] is reported as “inactive”, the outcome [2] is reported as “inactive” and the outcome [4] is reported as “inactive”.
With CC(C)c1c(C(=O)Nc2ccccc2)c(-c2ccccc2)c(-c2ccc(F)cc2)n1CC[C@@H](O)C[C@@H](O)CC(=O)O the outcome [1] was “inactive” and the outcome [6] was “inactive”.
In the case of CC(=O)Nc1ccc(O)cc1, the outcome [1] is reported as “inactive”, the outcome [6] is reported as “inactive” and the outcome [3] is reported as “inactive”.
In the case of CCCCCCCCCCCC[N+](C)(C)CCCCCCCCCCCC, the outcome [5] is reported as “inactive”, the AC50 [8] is reported as 58.1 µM (active) and the outcome [1] is reported as “inactive”. The outcome [6] was “inactive”, the outcome [2] was “inactive” and the outcome [3] was “inactive”. For the same compound, the outcome [4] was “inactive”.
With CCCCCCCCCCCC(=O)NCCCN(C)C the outcome [3] was “inactive” and the outcome [4] was “inactive”.
For CCOC=C(C(=O)OCC)C(=O)OCC, the outcome [5] was “inactive”, the outcome [1] was “inactive” and the outcome [6] was “inactive”. For the same compound, the outcome [2] was “inactive”, the outcome [3] was “inactive” and the outcome [4] was “inactive”.
In the case of CCCCCCCCCCCC, the outcome [5] is reported as “inactive”, the outcome [1] is reported as “inactive” and the outcome [6] is reported as “inactive”. For the same compound, the outcome [2] was “inactive”, the outcome [3] was “inactive” and the outcome [4] was “inactive”.
In the case of CCCCC(CC)C(=O)OCCOCCOCCOCCOC(=O)C(CC)CCCC (stereo not given), the outcome [1] is reported as “inactive”, the outcome [6] is reported as “inactive” and the outcome [2] is reported as “inactive”. The outcome [3] was “inactive” and the outcome [4] was “inactive”.
For Cn1sccc1=O, the outcome [6] was “inactive”, the outcome [3] was “inactive” and the AC50 [4] was 170 µM (active).
With N=C(N)c1ccc(OCCCCCOc2ccc(C(=N)N)cc2)cc1 the outcome [1] was “inactive”, the outcome [3] was “inactive” and the outcome [4] was “inactive”.
